Screens: PubChem BioAssay, several laboratories
Compounds with a hit are over-represented: about 3.1% of the library has one in this group of screens.
Peg3 prom inh-1: reduces Peg3 promoter-driven luciferase expression in HeLa | HeLa PEG-Prom luciferase reporter, luminescence, overnight | inhibition, % at 20 µM | hit rate 1.7% among 360,000 | AID 588405;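 active means inhibition of at least 50% at 20 µM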
HIF-2a block: HIF-2a inhibition; hit rate 0.72% among 360,000; AID 624352; inhibition, % at 18.8 µM; 786-0 RCC cells HIF-2a reporter, luciferase luminescence, overnight;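 active means inhibition of the luminescence signal of 40% or more relative to plate controls, in a single-dose primary screen at 18.75 µM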
ABHD5 PLIN5 PPI: blocks binding of human ABHD5 to perilipin-5. Split G. princeps luciferase complementation, luminescence, 4 h. inhibition, % at 4 µM. hit rate 0.78% among 360,000;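 active means inhibition above the mean inhibition across every tested compound plus 3 SD, cut at about 22% in these data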;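 further: 0% = DMSO only wells and the 100% control is not disclosed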
CF NFkB block: blocks PAF-induced NF-kB reporter in cystic fibrosis cells; KKLEB NF-kB-GFP reporter, GFP fluorescence overnight; hit rate 0.86% among 360,000; inhibition, % at 5 µM; AID 588850;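 active means at least 50% inhibition at 5 µM, scaled per plate between neutral and stimulator controls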;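 further: PAF is a Pseudomonas aeruginosa culture filtrate used as stimulus; plate controls were PAF-stimulated DMSO wells for no effect and unstimulated DMSO wells for full effect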
KKLEB tox: reduces viability of KKLEB cystic fibrosis airway cells; KKLEB CF airway cells viability, ATPlite luminescence, overnight; active compounds read low; cells stimulated with P. aeruginosa culture filtrate; activity change (cytotoxicity), % at 5 µM; hit rate 0.36% among 360,000;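 active means corrected activity change at or below -50% at 5 µM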
MITF TRPM1 inh: reduces MITF-dependent TRPM1 promoter luciferase signal. SK-MEL-5 TRPM1 promoter luciferase, 24 h. hit rate 0.83% among 330,000. inhibition, % at 12.5 µM. AID 488899;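 active means mean inhibition across replicates of 60% or more, whatever share of single replicates reaches that level; inconclusive means some that reach 60%, reason not given; inactive means mean inhibition across replicates below 60%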
Peg3 prom inh-2: Peg3 promoter inhibition confirmation; hit rate 84% among 1,300; AID 602417; inhibition, % at 20 µM; shares compounds with Peg3 prom inh-1; HeLa PEG-Prom luciferase reporter, luminescence, overnight;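 active means at 20 µM dose, 40% or more inhibition averaged across four replicates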
CF NFkB inh conf: CF NF-kB inhibition confirmation, single concentration | shares compounds with CF NFkB block | KKLEB CF airway cells, PAF-induced NF-kB-GFP fluorescence, overnight | inhibition, % at 5 µM | hit rate 64% among 1,300 | AID 602472; in the data active means inhibition above about 40%;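 further: stimulus PAF is a Pseudomonas aeruginosa filtrate and not platelet activating factor; plate controls were DMSO wells with stimulus for no effect and unstimulated DMSO wells for full effect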
ABHD5-PLIN5 conf: ABHD5-PLIN5 interaction inhibition, confirmed. hit rate 67% among 2,200. shares compounds with ABHD5 PLIN5 PPI. inhibition, % at 4 µM. AID 651612. biochemical ABHD5-PLIN5 interaction, luminescence; in the data active means inhibition above about 23%;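 further: 0% = DMSO vehicle wells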
HNF4 counter: counter-screen for ABHD5-PLIN5 inhibitors: HNF4 split-luciferase; shares compounds with ABHD5 PLIN5 PPI; HNF4 dimerization, luminescence, biochemical; inhibition, % at 4 µM; hit rate 77% among 2,200; AID 651674;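 active means mean inhibition across replicate wells exceeding the computed hit threshold, cut at about 13% in these data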;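 further: light from luciferase halves that rejoin when HNF4 fusion proteins dimerize; 0% = DMSO only wells and the 100% control is not given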
Mdm2-MdmX confirm: Mdm2/MdmX (human) interaction inhibition, confirmed. hit rate 99% among 740. shares compounds with HIF-2a block. AID 504601. SaOS-2 split-luciferase Mdm2/MdmX complementation, luminescence. inhibition, % at 8 µM;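 active means mean inhibition of the luminescence signal across two replicates at or above 26 percent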
Target sequence (O15151 whole entry, looked up): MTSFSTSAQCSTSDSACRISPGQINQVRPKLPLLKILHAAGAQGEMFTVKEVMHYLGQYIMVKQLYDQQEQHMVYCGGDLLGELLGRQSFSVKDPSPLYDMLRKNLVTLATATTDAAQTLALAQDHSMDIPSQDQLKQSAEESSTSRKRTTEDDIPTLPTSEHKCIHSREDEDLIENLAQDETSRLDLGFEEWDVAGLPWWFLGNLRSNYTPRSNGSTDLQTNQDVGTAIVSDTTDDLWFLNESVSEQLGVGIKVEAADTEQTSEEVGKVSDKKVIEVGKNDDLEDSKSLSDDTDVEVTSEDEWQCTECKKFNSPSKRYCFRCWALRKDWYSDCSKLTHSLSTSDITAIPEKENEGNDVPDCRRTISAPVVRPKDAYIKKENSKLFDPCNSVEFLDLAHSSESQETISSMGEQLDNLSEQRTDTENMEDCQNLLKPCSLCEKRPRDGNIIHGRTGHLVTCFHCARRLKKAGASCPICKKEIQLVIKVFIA
Target sequence (Q00987 whole entry, looked up): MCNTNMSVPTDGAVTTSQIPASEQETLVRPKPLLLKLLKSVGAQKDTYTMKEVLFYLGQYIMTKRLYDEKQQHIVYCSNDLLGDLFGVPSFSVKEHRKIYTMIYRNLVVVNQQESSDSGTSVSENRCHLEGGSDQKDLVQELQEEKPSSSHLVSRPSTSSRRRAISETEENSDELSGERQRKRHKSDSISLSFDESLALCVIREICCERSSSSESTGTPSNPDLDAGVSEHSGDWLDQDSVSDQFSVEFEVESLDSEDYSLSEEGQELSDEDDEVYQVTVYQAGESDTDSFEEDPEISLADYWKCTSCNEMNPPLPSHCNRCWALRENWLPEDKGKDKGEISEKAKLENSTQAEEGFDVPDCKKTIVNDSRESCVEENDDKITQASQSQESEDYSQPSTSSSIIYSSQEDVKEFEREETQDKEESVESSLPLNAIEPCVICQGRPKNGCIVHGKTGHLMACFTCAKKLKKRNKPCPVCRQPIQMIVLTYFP
HIF-2a conf: confirmation of HIF-2a inhibitors. shares compounds with HIF-2a block. 786-0 RCC cells, HIF-2a luciferase reporter luminescence, overnight. inhibition, % at 18.8 µM. hit rate 56% among 1,800;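 active means mean inhibition across four replicates of at least 40 percent at the single tested concentration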
HIF-1a counter: HIF-1a inhibition counter-screen for HIF-2a hits | hit rate 72% among 1,800 | MiaPaCa-2 HIF-1a luciferase reporter, desferoxamine, overnight | shares compounds with HIF-2a block | inhibition, % at 18.8 µM;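 active means mean inhibition of the reporter signal across four replicates at the single tested dose of 50% or more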
An asterisk follows results filed as active; ? = inconclusive; nt = no result given.

SMILES	Peg3 prom inh-1	HIF-2a block	ABHD5 PLIN5 PPI	CF NFkB block	KKLEB tox	MITF TRPM1 inh	Peg3 prom inh-2	HIF-2a conf	HIF-1a counter	others
Cc1c(C(=O)Nc2ccc(Br)cc2)cnn1C	-206	-202	1	-8	5	-32	nt	nt	nt
O=C(CCl)Nc1ccccc1Sc1ccc(Cl)cc1	106*	34	-5	5	-9	64*	85*	nt	nt	Mdm2-MdmX confirm=103*
COc1cccc(-c2nnc3n2N=C(C(C)(C)C)CS3)c1	98*	27	-1	94*	-24	?	75*	nt	nt	CF NFkB inh conf=98*;Mdm2-MdmX confirm=103*
O=C(O)c1cccc(COc2ccccc2Cl)c1	92*	77*	-6	-19	-6	92*	82*	93*	36	Mdm2-MdmX confirm=78*
Cc1ccc(NC(=O)COC(=O)C2CCN(c3ccc(C(F)(F)F)cn3)CC2)cc1C	-3	2	7	7	-10	-6	nt	nt	nt
O=C(N/N=C/c1cccs1)c1n[nH]c2c1CCCC2	78*	47*	-4	11	-7	57	56*	65*	57*
O=C(CCNS(=O)(=O)c1ccccc1)NNC(=O)C1COc2ccccc2O1 (stereo not given)	-2	-3	-4	-1	18	3	nt	nt	nt
COc1cc(/C=N/O)ccc1OCc1ccc(C(=O)O)cc1	86*	89*	4	6	-11	96*	69*	90*	-74
CS(=O)(=O)Nc1cccc(NC(=O)C2Cc3c(-c4cccc(F)c4)ccnc3O2)c1 (stereo not given)	66*	51*	-8	-11	-13	nt	64*	34	89*
COc1ccccc1/C=C/C=C1\Oc2c(ccc(O)c2CN(C)C)C1=O	-31	-53	21	-1	11	13	nt	nt	nt
CCn1nc(C)cc1-c1nnc(Sc2ncc([N+](=O)[O-])s2)n1C	110*	96*	24*	95*	-82*	94*	100*	nt	nt	ABHD5-PLIN5 conf=25*;HNF4 counter=110*;Mdm2-MdmX confirm=103*
O=C(NCc1ccco1)/C(=C\c1ccco1)NC(=O)c1ccco1	16	2	5	-6	-3	8	nt	nt	nt
Cc1nccc(-c2ccc(-n3cnc4ccccc43)cc2)n1	-89	-75	5	46	-8	-42	nt	nt	nt
O=C(NN1C(=O)NC2(CCCCC2)C1=O)c1ccc(Cl)c(Cl)c1	-11	0	3	7	5	4	nt	nt	nt
CCOc1cc(/C=N/N=C(N)N)ccc1OCc1ccc(Cl)cc1	99*	97*	5	6	-24	90*	97*	-11	107*
CC(C)C[C@H]1CNC(=S)N1CC1CCCN1C[C@H](Cc1ccc(O)cc1)N1C[C@H](Cc2ccccc2)N(CC2CCCCCC2)C1=S (stereo not given in full)	-14	-6	8	10	2	13	nt	nt	nt
Cc1c(C#N)c(N)nc2c3c(sc12)NC(=O)CC3c1ccc(Cl)cc1 (stereo not given)	68*	40*	-4	-39	0	31	48*	18	17
COc1ccc2c(c1)OC[C@H]1[C@H]2N2C(=O)[C@H](C)NC(=O)[C@@]2(C)[C@H]1c1ccccc1	0	11	-1	7	-16	8	nt	nt	nt
COC(=O)c1c(NC(=O)c2ccc([N+](=O)[O-])o2)sc2c1CCN(C(C)C)C2	94*	29	-3	75*	-29	63*	69*	nt	nt	Mdm2-MdmX confirm=84*
COc1ccccc1CCNC(=O)C1CCN(c2nnc(C)c3c(C)n(-c4ccc(C)cc4)nc23)CC1	89*	40*	11	-20	-35	77*	78*	27	82*
CCOC(=O)Cc1csc(NC(=S)NC(=O)c2ccc(Cl)cc2)n1	51*	95*	4	-2	-11	11	70*	98*	97*
Nc1nc(SCc2ccccc2)c2[nH]cnc2n1	-11	-37	7	22	-22	-8	nt	nt	nt
CN(C(=O)c1ccccc1)C(=O)c1ccccc1	-7	0	1	-37	2	nt	nt	nt	nt
CCCC(=O)N1CCCC(c2cc(C(=O)Nc3ccccc3)no2)C1 (stereo not given)	54*	43*	-10	4	-1	nt	47*	66*	71*
Cc1ccc(C(=O)n2c(N)nc3ccccc32)cc1	80*	42*	3	-4	-49	67*	28	69*	87*
SMILES	Peg3 prom inh-1	HIF-2a block	ABHD5 PLIN5 PPI	CF NFkB block	KKLEB tox	MITF TRPM1 inh	Peg3 prom inh-2	HIF-2a conf	HIF-1a counter	others
Cc1ccc2nc(NC(=O)CSCC(=O)OCC(=O)c3ccccc3)sc2c1	53*	71*	-2	-5	4	53	71*	75*	74*
NC(=O)c1cccc(-c2ccnc3c2CC(C(=O)NCc2cccc(Cl)c2)O3)c1 (stereo not given)	5	-4	-4	-13	5	nt	nt	nt	nt
COc1cc(C(=O)C(=O)N2CCC(Cc3ccccc3)CC2)cc2ccccc12	nt	2	-9	nt	nt	nt	nt	nt	nt
Cc1cccc[n+]1CCCCCCCCCC[n+]1ccccc1C	-4	8	3	6	0	11	nt	nt	nt
CC(=O)c1cc2ccc(O)cc2oc1=O	10	17	1	12	6	18	nt	nt	nt
CN(C)c1ccc(NC(=S)Nc2ccc3c(c2)c(=O)n(C)n3-c2ccc(C(C)(C)C)cc2)cc1	-43	-38	-19	-4	6	nt	nt	nt	nt
COc1cccc(/C=N/Nc2ncccc2[N+](=O)[O-])c1OC	72*	51*	-2	3	-6	40	62*	74*	31
CCN1CCN(CC(=O)N2N=C(c3cccs3)CC2c2ccc(OC)c(OC)c2)C(=O)C1=O (stereo not given)	26	10	2	-7	-3	8	nt	nt	nt
Cc1ccc(C(=O)Nc2ccc3c(c2)OCCO3)c(C)c1	68*	52*	-6	-19	-29	66*	35	70*	45
